From the supplement of paper PMC6897291

Test system: RIVA
Assay: growth inhibition by drug plus 177Lu-lilotomab satetraxetan (1 - RLU/untreated control) (fraction); higher = stronger inhibition
Details: 177Lu-lilotomab satetraxetan 0.5 ug/ml
Protocol: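 RIVA (RI-1) ABC-DLBCL cells were pretreated or not for 18 h with 0.5 ug/ml 177Lu-lilotomab satetraxetan (600 MBq/mg), washed and seeded (3000 cells/well) on 384-well plates pre-printed with the Selleck Cambridge Cancer Compound library. Viability was read by RealTime-Glo luminescence on days 3-6 after seeding. Effect = 1 - RLU/mean RLU of the 48 untreated no-drug control wells per plate; Bliss score = (M-E)/(1-Fa).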

Row | SMILES | growth inhibition by drug plus 177Lu-lilotomab satetraxetan (10 nM, time (day): 3) | growth inhibition by drug plus 177Lu-lilotomab satetraxetan (10 nM, time (day): 4) | growth inhibition by drug plus 177Lu-lilotomab satetraxetan (10 nM, time (day): 5) | growth inhibition by drug plus 177Lu-lilotomab satetraxetan (10 nM, time (day): 6) | growth inhibition by drug plus 177Lu-lilotomab satetraxetan (100 nM, time (day): 3) | growth inhibition by drug plus 177Lu-lilotomab satetraxetan (100 nM, time (day): 4) | growth inhibition by drug plus 177Lu-lilotomab satetraxetan (100 nM, time (day): 5) | growth inhibition by drug plus 177Lu-lilotomab satetraxetan (100 nM, time (day): 6)
1 | O=C(O)c1nn(Cc2ccc(Cl)cc2Cl)c2ccccc12 [Lonidamine] | 0.616 | 0.624 | 0.644 | 0.656 | 0.309 | 0.446 | 0.459 | 0.45
2 | O=C(Oc1ccc([N+](=O)[O-])cc1)N1CCC(C(O)(c2ccc3c(c2)OCO3)c2ccc3c(c2)OCO3)CC1 | 0.375 | 0.498 | 0.518 | 0.517 | 0.429 | 0.517 | 0.523 | 0.501
3 | CN(C)CCN(C)CCc1ccc(Cl)c(Cl)c1 | 0.215 | 0.408 | 0.459 | 0.48 | 0.0519 | 0.192 | 0.22 | 0.211
4 | N[C@@H](Cc1ccc(N(CCCl)CCCl)cc1)C(=O)O [Melphalan] | 0.357 | 0.502 | 0.516 | 0.527 | 0.365 | 0.48 | 0.492 | 0.494
5 | C=C1C[C@@H]2[C@H](CC[C@]3(C)C(=O)CC[C@@H]23)[C@@]2(C)C=CC(=O)C=C12 [Exemestane] | 0.609 | 0.639 | 0.647 | 0.653 | 0.483 | 0.528 | 0.533 | 0.543
